A selection: hits, their analogues and other compounds. The true share with any hit is near 3.3%.
ERa coact inh: blocks coactivator binding to human estrogen receptor alpha; TR-FRET ER-alpha LBD / SRC-1 peptide, estradiol-bound; hit rate 1.7% among 86,000; inhibition, % at 25.6 µM; P03372; in the data active = inhibition above about 50%;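 also: 0% = receptor plus peptide control and 100% = peptide only without receptor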
ERa coact pot: enhances coactivator binding to human estrogen receptor alpha | P03372 | AID 639 | hit rate 1.3% among 86,000 | TR-FRET ERalpha-LBD/SRC-Cy5 coactivator binding, 2 h; 100 = basal binding, no effect | coactivator binding (% of control), % at 25.6 µM; in the data active = activity above about 200%;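 also: binding measured in presence of low estradiol as agonist stimulus; 0% = peptide alone without receptor and 100% = receptor with peptide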
Calb biofilm kill: kills Candida albicans biofilms; hit rate 0.14% among 85,000; inhibition, % at 6 µM; C. albicans biofilm + clotrimazole, Alamar Blue; AID 834;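 active = inhibition above 20%; inactive = inhibition below 20%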;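 also: preformed 24 hr biofilms exposed to compound for 48 hr; 0% = biofilm without compound and 100% = blank killed by clotrimazole plus chlorhexidine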
FAK blocker: FAK (human) kinase inhibition | Q05397 | biochemical FAK kinase activity assay | inhibition, %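 (tested at 7 µM)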 | hit rate 0.84% among 97,000; in the data active = inhibition above about 19%;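 also: 0% = DMSO and 100% = reference compound high control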
Smad3 FoxH1 inh: inhibitors of human Smad3 transcription factor binding. AID 630. P84022. inhibition, % at 25 µM. TR-FRET Smad3/Dy647-FoxH1 peptide binding, europium anti-His. hit rate 0.29% among 88,000;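 active = compounds that reduce the energy-transfer binding signal between the protein and its labelled peptide by more than half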;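 also: 0% = Smad3 plus labelled peptide maximal FRET and 100% = peptide-only background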
Target sequence (P84022 whole entry, looked up): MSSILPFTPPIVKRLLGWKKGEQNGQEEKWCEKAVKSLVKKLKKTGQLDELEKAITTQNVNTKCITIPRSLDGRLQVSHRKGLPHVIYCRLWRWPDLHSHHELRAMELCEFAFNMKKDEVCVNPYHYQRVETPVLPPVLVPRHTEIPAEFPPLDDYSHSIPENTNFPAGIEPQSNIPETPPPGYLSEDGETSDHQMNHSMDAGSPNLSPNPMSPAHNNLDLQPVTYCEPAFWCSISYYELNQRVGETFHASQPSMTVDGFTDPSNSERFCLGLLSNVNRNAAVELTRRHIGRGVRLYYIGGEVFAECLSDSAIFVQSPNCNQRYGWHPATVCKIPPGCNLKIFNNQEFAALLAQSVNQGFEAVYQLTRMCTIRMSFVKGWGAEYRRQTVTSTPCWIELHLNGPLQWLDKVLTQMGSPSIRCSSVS
ERb coact inh: ER-beta (human) coactivator binding inhibition | hit rate 1.3% among 86,000 | Q92731 | inhibition, % at 25.6 µM | TR-FRET ER-beta LBD / SRC1-Cy5 peptide binding; receptor agonist-loaded with 1 µM estradiol;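 active = compounds whose percent inhibition of the receptor-coactivator binding signal exceeds about 50% in the single-dose screen, limit read from the data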;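 also: 0% = receptor plus peptide wells without compound and 100% = peptide-only wells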
* hit, by the source's call; [ ] = remark or other dose.

What do the screens show for `COc1ccc(C(=O)n2c(SC)nc3cc4c(cc32)OCCO4)cc1`?
FAK blocker: 2

How did Nc1nc(SCC2CCCCC2[N+](=O)[O-])c2[nH]cnc2n1 (centres undefined) do in these assays?
Smad3 FoxH1 inh: 17

What do the screens show for `C=CCn1c(CNC(=O)CCC)nc2ccccc21`?
ERa coact inh: 4; ERa coact pot: 119; Calb biofilm kill: 2; FAK blocker: 2; Smad3 FoxH1 inh: 6; ERb coact inh: -2

Results for C=CCN(C(=O)COc1ccccc1)c1nnc(-c2ccncc2)s1 ?
ERa coact inh: -12; ERa coact pot: 91; Calb biofilm kill: 5; FAK blocker: 6; Smad3 FoxH1 inh: 0; ERb coact inh: 2

What do the screens show for `CCCCn1c2nc3ccccc3nc2c2c(=N)oc(C)nc21`?
ERa coact inh: 7; ERa coact pot: 314*[fluorescence artefact?]; Calb biofilm kill: 2; Smad3 FoxH1 inh: 21; ERb coact inh: 32

Results for Cn1c(-c2ccc(C=O)s2)nc2c3ccccc3c3ccccc3c21 ?
ERa coact inh: 32; ERa coact pot: 364*[fluorescence artefact?]; Calb biofilm kill: -2; FAK blocker: -4; Smad3 FoxH1 inh: -74; ERb coact inh: -1

How did CCOC(=O)/C(C(N)=NCCO)=C(/O)c1ccccc1 do in these assays?
ERa coact inh: -7; ERa coact pot: 121; Calb biofilm kill: 12; FAK blocker: 2; Smad3 FoxH1 inh: -4; ERb coact inh: 3

What do the screens show for `CCCCOC(=O)CSc1nc(N)c(C#N)c(-c2ccc(OCC)cc2)c1C#N`?
ERa coact inh: 51*[fluorescence artefact?]; ERa coact pot: 215*[fluorescence artefact?]; Calb biofilm kill: 9; FAK blocker: -24; Smad3 FoxH1 inh: 78*[fluorescence artefact?]; ERb coact inh: 76*[fluorescence artefact?]

How did COc1ccc2nc3sc(C(=O)NCc4cccs4)c(N)c3cc2c1 do in these assays?
ERa coact inh: 54*[fluorescence artefact?]; ERa coact pot: 90; Calb biofilm kill: 8; FAK blocker: 7; Smad3 FoxH1 inh: 10; ERb coact inh: 19

What do the screens show for `CN1C(=O)c2cccc3c(S(=O)(=O)Nc4ccccn4)ccc1c23`?
ERa coact inh: -7; ERa coact pot: 100; Calb biofilm kill: 5; FAK blocker: 10; Smad3 FoxH1 inh: 6; ERb coact inh: 5

What do the screens show for `O=C1CC(c2ccco2)CC(O)=C1C=Nc1cc(Cl)ccc1O` (centres undefined)?
ERa coact inh: 52*; ERa coact pot: 130; Calb biofilm kill: 5; FAK blocker: 2; Smad3 FoxH1 inh: -18; ERb coact inh: 48

What do the screens show for `O=C(CSc1nnc(-c2ccc(S(=O)(=O)N3CCOCC3)cc2)o1)c1ccccc1F`?
ERa coact inh: 11; ERa coact pot: 116; Calb biofilm kill: -1; FAK blocker: -12; Smad3 FoxH1 inh: -7; ERb coact inh: 12

What do the screens show for `Cc1cc(C)nc(-n2nc(C)cc2NC(=O)COC(=O)CCC(=O)c2cccs2)n1`?
ERa coact inh: 9; ERa coact pot: 95; FAK blocker: 0; Smad3 FoxH1 inh: 5; ERb coact inh: -3

What do the screens show for `CCc1cc2c(=O)n(CC)c(SC(C)C(=O)Nc3c(C)n(C)n(-c4ccccc4)c3=O)nc2s1` (centres undefined)?
ERa coact inh: 1; ERa coact pot: 98; Calb biofilm kill: 2; FAK blocker: -2; Smad3 FoxH1 inh: 1; ERb coact inh: 55*

What do the screens show for `CN(C)S(=O)(=O)c1ccc(C(=O)Nc2ccc(Cl)cc2)cc1`?
ERa coact inh: 0; ERa coact pot: 113; Calb biofilm kill: 6; FAK blocker: 9; Smad3 FoxH1 inh: 0; ERb coact inh: 64*[fluorescence artefact?]

What do the screens show for `CCOC(=O)C1=C(N)n2c(s/c(=C\c3cccnc3)c2=O)=C(C#N)C1c1cccnc1` (centres undefined)?
ERa coact inh: 52*[fluorescence artefact?]; ERa coact pot: 65; Calb biofilm kill: 8; Smad3 FoxH1 inh: 24; ERb coact inh: 18

How did Cc1cc(C)c(NC(=O)CSc2nc3ccc(NC(=O)CSc4nnnn4Cc4ccccc4)cc3s2)c(C)c1 do in these assays?
ERa coact inh: 67*; ERa coact pot: 114; Calb biofilm kill: -2; FAK blocker: 0; Smad3 FoxH1 inh: 2; ERb coact inh: 7

What do the screens show for `COc1ccc(-c2ccc(-c3noc(-c4ccc(OC)c(OC)c4)n3)c(OC)n2)cc1`?
ERa coact inh: 80*; ERa coact pot: 87; Calb biofilm kill: 4; Smad3 FoxH1 inh: 14; ERb coact inh: 44

How did CCOc1ccccc1NC(=O)C1CCCN(S(=O)(=O)c2cccc3cccnc23)C1 (centres undefined) do in these assays?
ERa coact inh: 3; ERa coact pot: 99; Calb biofilm kill: 0; FAK blocker: -3; Smad3 FoxH1 inh: -9; ERb coact inh: 21

How did Cc1ccc(CNC(=O)c2cc3c(C)nc4ccccc4c3o2)cc1 do in these assays?
ERa coact inh: 57*[fluorescence artefact?]; ERa coact pot: 171; Calb biofilm kill: 6; FAK blocker: -11; Smad3 FoxH1 inh: -1; ERb coact inh: 32

Results for Cc1ccnc2nc(C(=O)NCCc3ccc(F)cc3)nn12 ?
ERa coact inh: -3; ERa coact pot: 105; Calb biofilm kill: 2; FAK blocker: 0; Smad3 FoxH1 inh: -3; ERb coact inh: 0

How did COc1ccc2c(=O)cc(-c3ccccc3)n(C)c2c1 do in these assays?
ERa coact inh: -2; ERa coact pot: 100; Calb biofilm kill: 3; FAK blocker: -1; Smad3 FoxH1 inh: 4; ERb coact inh: -1

Results for COc1ccc(N2CCCn3c2nc2c3c(=O)n(CCc3ccccc3)c(=O)n2C)cc1 ?
ERa coact inh: 3; ERa coact pot: 105; Calb biofilm kill: 11; Smad3 FoxH1 inh: 4; ERb coact inh: 1

What do the screens show for `FC(F)(F)c1nnc2c(Sc3ccccc3)nc3ccc(Cl)cc3n12`?
FAK blocker: -11

How did CC(=O)O[C@@H]1CC[C@]2(C)C(=C[C@H]([C@@H]3C=C4C[C@@H](OC(C)=O)CC[C@]4(C)C4=C3[C@@H]3C[C@@H]5O[C@@]6(CC[C@H](C)CO6)[C@@H](C)[C@@H]5[C@@]3(C)CC4)C3=C2CC[C@@]2(C)[C@@H]4[C@@H](C)[C@]5(CC[C@H](C)CO5)O[C@@H]4C[C@H]32)C1 do in these assays?
Smad3 FoxH1 inh: -3

Results for O=C(Nc1nc(-c2ccc(S(=O)(=O)N3CCCC3)cc2)cs1)c1cccs1 ?
ERa coact inh: -31; ERa coact pot: 324*[fluorescence artefact?]; Calb biofilm kill: 1; FAK blocker: -1; Smad3 FoxH1 inh: 8; ERb coact inh: -11

How did COC(=O)c1sccc1NC(=S)N1CC(C)CC(C)C1 (centres undefined) do in these assays?
ERa coact inh: 1; ERa coact pot: 103; Calb biofilm kill: 0; FAK blocker: -1; Smad3 FoxH1 inh: 22; ERb coact inh: 1

Results for CCC(Sc1ncnc2sc(C)c(C)c12)C(=O)OC (centres undefined) ?
ERa coact inh: 63*[fluorescence artefact?]; ERa coact pot: 42; Calb biofilm kill: 3; FAK blocker: 1; Smad3 FoxH1 inh: 6; ERb coact inh: 61*

Results for C=CCNc1sc(C(=O)c2ccccc2)c(N)c1C#N ?
ERa coact inh: 97*[fluorescence artefact?]; ERa coact pot: 98; Calb biofilm kill: 14; FAK blocker: 15; Smad3 FoxH1 inh: 10; ERb coact inh: 12

How did O=C(CCC(=O)OCC(=O)c1ccc(Br)cc1)Nc1ccc(Br)c2cccnc12 do in these assays?
FAK blocker: 4
